In PubChem BioAssay (NCATS):
Where “and” joins values, the source holds several entries; their conditions need not be identical. Equal entries are not always repeated. Results filed as inconclusive are left out. Calls of active or inactive are those of the source. Unless noted, the call rests on the fitted dose curve; in most records, active means well fitted curve in the direction sought with a large enough effect; inconclusive means small, poorly fitted or top-dose-only effect, or another doubt; inactive means no such curve, though single readings can be large; an effect the other way counts as inactive or inconclusive.

Legend:
[1] = Quantitative High-Throughput drug screen in 47 multiple myeloma cell lines against the NCATS MIPE library collection: PCM6_Riken cell viability assay (AID 1919870); further: nearly all actives have a fitted effect of over 30% in size; further: potency means the concentration at half of the fitted maximal effect
How it was run: (§1)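 Plated at 500 cells per well, myeloma lines received MIPE 4.0 compounds by pin tool. Following 48 h culture at 37 °C, CellTiter-Glo luminescence gave viability relative to DMSO and media-only controls.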

[2] = Quantitative High-Throughput drug screen in 47 multiple myeloma cell lines against the NCATS MIPE library collection: OPM2_DSMZ cell viability assay (AID 1919872); further: nearly all actives have a fitted effect of over 30% in size; further: potency means the concentration at half of the fitted maximal effect
How it was run: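 CellTiter-Glo ATP luminescence gave viability after 48 h compound treatment at 37C of 500 multiple myeloma cells per well. Normalisation used DMSO-only wells as 100% and media-only wells as 0% viability; primary qHTS of approved and investigational drugs.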

[3] = Quantitative High-Throughput drug screen in 47 multiple myeloma cell lines against the NCATS MIPE library collection: KMS11_JCRBsus cell viability assay (AID 1919873); further: nearly all actives have a fitted effect of over 50% in size; further: potency means the concentration at half of the fitted maximal effect
How it was run: as §1

[4] = Quantitative High-Throughput drug screen in 47 multiple myeloma cell lines against the NCATS MIPE library collection: KMS28BM_JCRB cell viability assay (AID 1919874); further: nearly all actives have a fitted effect of over 35% in size; further: potency means the concentration at half of the fitted maximal effect
How it was run: as §1

[5] = qHTS drug screen for cell cycle checkpoint inhibitors in PARPi-resistant BRCA-mutant ovarian cancer cell lines. (AID 1963452; calls by dose curve); settings: PEO1/OlaR viability, CellTiter-Glo luminescence, 96 h, stronger effect = lower value
How it was run: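 PEO1, PEO4 and PEO1/OlaR ovarian cancer cells, 600 per well, exposed 96 h at 37C to a dilution series. Viability read by CellTiter-Glo luminescence, normalized to DMSO and empty wells; activity summarized as Z-AUC.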

[6] = qHTS profiling for inhibitors of Plasmodium falciparum proliferation (AID 504749);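 further: 0% = DMSO vehicle and full inhibition = artemisinin control; nearly all actives have a fitted effect of over 60% in size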; settings: P. falciparum in erythrocytes, SYBR Green DNA, 72 h, at 28.7 µM (top of the series)
How it was run: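 Three-day growth assay of blood-stage parasites in erythrocytes (0.3% parasitemia, 2.5% hematocrit) at 37 C, 5% CO2, quantified by SYBR Green DNA staining after overnight detergent lysis.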

[7] = qHTS for identification of novel therapeutic agents for treatment of microphthalmiaassociated transcription factor (MiT) renal cell carcinoma (RCC) (AID 1963991); settings: CellTiter-Glo, 48 h, stronger effect = lower value
How it was run: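 Three TFE3-fusion RCC lines (UOK109, UOK124, UOK145), 500 cells/well in complete medium, were treated with MIPE 4.0 compounds for 48 hours at 37 C. Viability was by CellTiter-Glo luminescence, normalized to DMSO (100%) and empty wells (0%); curves fitted over 11 concentrations.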

[8] = Quantitative High-Throughput drug screen in 47 multiple myeloma cell lines against the NCATS MIPE library collection: RPMI8226_ATCC cell viability assay (AID 1919871); further: nearly all actives have a fitted effect of over 30% in size; further: potency means the concentration at half of the fitted maximal effect
How it was run: as §1

[9] = measured here: PEO1 parental Z-AUC
[10] = TFE3-RCC UOK109 viability, measured here: UOK109 Z-AUC
[11] = TFE3-RCC viability, measured here: UOK124 Z-AUC
[12] = TFE3-RCC viability, measured here: UOK145 Z-AUC

| SMILES | Potency [1] | Potency [2] | Potency [3] | Potency [4] | Z-AUC [5] | Z-AUC [5, 9] | Z-AUC ([5]; measured here: PEO4 Z-AUC) | activity, negative = inhibition ([6]; parasite line A) | activity, negative = inhibition ([6]; parasite line B) | z-score [7, 10] | z-score [7, 11] | z-score [7, 12] | Potency [8] |
| --- | --- | --- | --- | --- | --- | --- | --- | --- | --- | --- | --- | --- | --- |
| CS(=O)(=O)Oc1ccc2c(NC(N)=O)c(C(=O)c3ccc(Cl)cc3Cl)oc2c1 | 20.9 µM (active) | inactive | 5.26 µM (active) | 2.35 µM (active) | 1.2 (inactive) | 1.13 | 1.11 | – | – | – | – | – | – |
| Cc1ccc(N(CC2=NCCN2)c2cccc(O)c2)cc1 | inactive | – | 18.7 µM (active) | – | 1.67 (inactive) | 1.44 | 1.79 | -3.3% (inactive) | -5.03% (inactive) | – | – | – | – |
| CCC(C)N(C)C(=O)c1cc2ccccc2c(-c2ccccc2Cl)n1 (stereo not given) | 16.6 µM (active) | – | – | – | -0.72 (inactive) | -0.771 | -0.805 | – | – | 0.652 | 0.425 | -0.135 | – |
| NC(=O)c1ccc(-c2nc(-c3ccc4c(c3)OCCO4)c(-c3ccccn3)[nH]2)cc1 | 13.2 µM (active) | 14.8 µM (active) | inactive | inactive | 0.559 (inactive) | 0.194 | 0.167 | – | – | – | – | – | – |
| CC1(C)CNc2cc(NC(=O)c3cccnc3NCc3ccncc3)ccc21 | 1.32 µM (active) | – | 20.9 µM (active) | inactive | 1.35 (inactive) | 0.457 | 0.272 | – | – | – | – | – | 18.7 µM (active) |
| O=C1CCc2cc(OCCCCc3nnnn3C3CCCCC3)ccc2N1 | inactive | inactive | inactive | inactive | – | – | – | – | – | 0.489 | 0.136 | 0.331 | – |
| CCc1ccc(CCOc2ccc(CC3SC(=O)NC3=O)cc2)nc1 (stereo not given) | 18.7 µM (active) | inactive | inactive | inactive | – | – | – | 8.32% (inactive) | 6.57% (inactive) | 1.53 | 0.584 | 0.551 | – |
| CC(C)(Sc1ccc(CCN(CCCCC2CCCCC2)C(=O)NC2CCCCC2)cc1)C(=O)O | inactive | – | inactive | inactive | 1.3 (inactive) | 1.26 | 1.25 | – | – | – | – | – | 4.18 µM (active) |
| COc1ccc(C2=N[C@H](c3ccc(Cl)cc3)[C@H](c3ccc(Cl)cc3)N2C(=O)N2CCNC(=O)C2)c(OC(C)C)c1 | – | inactive | 16.6 µM (active) | 16.6 µM (active) | 0.858 (inactive) | 0.454 | 1.13 | – | – | – | – | – | 20.9 µM (active) |
| Cc1cnc(NC(=O)C2=C(O)c3ccccc3S(=O)(=O)N2C)s1 | – | inactive | inactive | inactive | 0.682 (inactive) and 1.14 (inactive) and 0.871 (inactive) | 0.615 and 0.579 and 0.604 | 0.593 and 0.643 and 0.888 | – | – | 0.549 | 0.223 | 0.231 | inactive |
| C[C@H](NC(=O)Cc1cc(F)cc(F)c1)C(=O)N[C@@H]1C(=O)N(C)c2ccccc2-c2ccccc21 | 5.26 µM (active) | – | inactive | – | -0.379 (inactive) | -0.57 | -0.563 | – | – | – | – | – | – |
